Measurements taken from PubChem BioAssay AID1159580 (chemical genetic matrix, 2015).
Screen size: about 5,500 compounds; about 2,000 (36%) were called active. About 18% were inconclusive and are not listed. Cut-off read from the data, not from the text of the source: active = normalized growth mostly below about 0.91 (no sharp cut-off); inconclusive = no clear call, values can overlap the other calls; inactive = mostly above about 0.92. This is one part of the list.

Assay: chemical genetic growth profiling, strain panel (AID 1159580);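 note: tested at 20 µM; growth read once vehicle control cultures reached saturation at 30 °C; 1 = growth at the plate median or of vehicle wells; lower values mean less growth of the strain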
Conditions: growth OD

Measured: normalized growth

CCC(=O)OCC(=O)C1(OC(=O)CC)C(C)CC2C3CCC4=CC(=O)C=CC4(C)C3(Cl)C(O)CC21C (configuration not stated)
active: S. cerevisiae deletion strains, locus YOR270C, strain vph1, hits give low values 0.757
inactive: S. cerevisiae deletion strains, locus YJR043C, strain POL32, hits give low values 1.03 | S. cerevisiae deletion strains, locus YJR066W, strain TOR1, hits give low values 0.995 | S. cerevisiae deletion strains, locus YKL009W, strain mrt4, hits give low values 1 | S. cerevisiae deletion strains, locus YKL068W, hits give low values 0.989 | S. cerevisiae deletion strains, locus YKL085W, strain MDH1 (second series), hits give low values 0.997 | S. cerevisiae deletion strains, locus YKL085W, strain MDH1, hits give low values 0.997 | S. cerevisiae deletion strains, locus YKL160W, strain elf1, hits give low values 0.964 | S. cerevisiae deletion strains, locus YKR001C, strain vps1, hits give low values 0.992 | S. cerevisiae deletion strains, locus YKR026C, strain gcn3, hits give low values 0.983 | S. cerevisiae deletion strains, locus YKR091W, strain srl3, hits give low values 0.983 | S. cerevisiae deletion strains, locus YLL001W, strain dnm1, hits give low values 0.927 | S. cerevisiae deletion strains, locus YLL026W, hits give low values 0.989 | S. cerevisiae deletion strains, locus YLL041C, strain sdh2, hits give low values 0.977 | S. cerevisiae deletion strains, locus YLR027C, strain aat2, hits give low values 0.962 | S. cerevisiae deletion strains, locus YLR039C, strain RIC1, hits give low values 1.02 | S. cerevisiae deletion strains, locus YLR058C, strain SHM2, hits give low values 1.02 | S. cerevisiae deletion strains, locus YLR102C, strain apc9, hits give low values 0.994 | S. cerevisiae deletion strains, locus YLR113W, strain HOG1, hits give low values 1.07 | S. cerevisiae deletion strains, locus YLR221C, strain rsa3, hits give low values 1.01 | S. cerevisiae deletion strains, locus YLR258W, strain gsy2, hits give low values 0.993 | S. cerevisiae deletion strains, locus YLR262C, strain YPT6 (second series), hits give low values 0.915 | S. cerevisiae deletion strains, locus YLR262C, strain YPT6, hits give low values 1.07 | S. cerevisiae deletion strains, locus YLR268W, strain sec22, hits give low values 0.985 | S. cerevisiae deletion strains, locus YLR320W, strain mms22, hits give low values 0.983 | S. cerevisiae deletion strains, locus YLR330W, strain CHS5, hits give low values 1.02 | S. cerevisiae deletion strains, locus YLR342W, strain FKS1 (second series), hits give low values 1.05 | S. cerevisiae deletion strains, locus YLR342W, strain FKS1, hits give low values 0.977 | S. cerevisiae deletion strains, locus YLR357W, strain rsc2, hits give low values 1.03 | S. cerevisiae deletion strains, locus YLR370C, strain arc18, hits give low values 0.963 | S. cerevisiae deletion strains, locus YLR371W, strain rom2, hits give low values 0.992 | S. cerevisiae deletion strains, locus YLR384C, strain iki3, hits give low values 0.958 | S. cerevisiae deletion strains, locus YLR418C, strain cdc73, hits give low values 0.984 | S. cerevisiae deletion strains, locus YML016C, strain PPZ1, hits give low values 1.02 | S. cerevisiae deletion strains, locus YML032C, strain rad52, hits give low values 0.994 | S. cerevisiae deletion strains, locus YML120C, strain ndi1, hits give low values 0.958 | S. cerevisiae deletion strains, locus YML124C, strain tub3, hits give low values 0.985 | S. cerevisiae deletion strains, locus YMR058W, strain fet3, hits give low values 0.986 | S. cerevisiae deletion strains, locus YMR078C, strain ctf18, hits give low values 0.992 | S. cerevisiae deletion strains, locus YMR125W, strain sto1, hits give low values 0.988 | S. cerevisiae deletion strains, locus YMR129W, hits give low values 0.976 | S. cerevisiae deletion strains, locus YMR205C, strain PFK2, hits give low values 0.965 | S. cerevisiae deletion strains, locus YMR223W, strain ubp8, hits give low values 1 | S. cerevisiae deletion strains, locus YMR231W, strain pep5, hits give low values 0.971 | S. cerevisiae deletion strains, locus YMR307W, strain GAS1, hits give low values 1.09 | S. cerevisiae deletion strains, locus YNL067W, strain RPL9B, hits give low values 0.996 | S. cerevisiae deletion strains, locus YNL071W, strain lat1, hits give low values 0.989 | S. cerevisiae deletion strains, locus YNL183C, strain NPR1, hits give low values 0.983 | S. cerevisiae deletion strains, locus YNL209W, strain ssb2, hits give low values 0.997 | S. cerevisiae deletion strains, locus YNL233W, strain BNI4, hits give low values 1 | S. cerevisiae deletion strains, locus YNL248C, strain rpa49, hits give low values 0.973 | S. cerevisiae deletion strains, locus YNL250W, strain rad50, hits give low values 1 | S. cerevisiae deletion strains, locus YNL271C, strain bni1, hits give low values 0.988 | S. cerevisiae deletion strains, locus YNL298W, strain CLA4, hits give low values 0.991 | S. cerevisiae deletion strains, locus YNL307C, strain MCK1, hits give low values 0.981 | S. cerevisiae deletion strains, locus YNL322C, strain KRE1 (second series), hits give low values 0.971 | S. cerevisiae deletion strains, locus YNR049C, strain mso1, hits give low values 0.982 | S. cerevisiae deletion strains, locus YNR052C, strain pop2, hits give low values 0.994 | S. cerevisiae deletion strains, locus YOL012C, strain htz1 1.1 | S. cerevisiae deletion strains, locus YOL147C, strain pex11, hits give low values 0.986 | S. cerevisiae deletion strains, locus YOR001W, strain rrp6, hits give low values 0.952 | S. cerevisiae deletion strains, locus YOR061W, strain CKA2, hits give low values 1.02 | S. cerevisiae deletion strains, locus YOR069W, strain VPS5, hits give low values 1.01 | S. cerevisiae deletion strains, locus YOR070C, strain gyp1, hits give low values 0.996 | S. cerevisiae deletion strains, locus YOR080W, strain dia2, hits give low values 0.954 | S. cerevisiae deletion strains, locus YOR083W, strain WHI5, hits give low values 0.946 | S. cerevisiae deletion strains, locus YOR106W, strain vam3, hits give low values 0.931 | S. cerevisiae deletion strains, locus YOR136W, strain idh2, hits give low values 0.979 | S. cerevisiae deletion strains, locus YOR144C, strain elg1, hits give low values 0.991 | S. cerevisiae deletion strains, locus YOR184W, strain ser1, hits give low values 0.986 | S. cerevisiae deletion strains, locus YOR231W, strain MKK1, hits give low values 1.05 | S. cerevisiae deletion strains, locus YOR265W, strain rbl2, hits give low values 0.985 | S. cerevisiae deletion strains, locus YOR290C, strain snf2, hits give low values 1 | S. cerevisiae deletion strains, locus YOR316C, strain cot1, hits give low values 0.991 | S. cerevisiae deletion strains, locus YPL051W, strain arl3, hits give low values 0.986 | S. cerevisiae deletion strains, locus YPL055C, strain LGE1, hits give low values 1.01 | S. cerevisiae deletion strains, locus YPL078C, strain atp4, hits give low values 0.921 | S. cerevisiae deletion strains, locus YPL106C, strain sse1, hits give low values 1.06 | S. cerevisiae deletion strains, locus YPL240C, strain hsp82, hits give low values 0.976 | S. cerevisiae deletion strains, locus YPL241C, strain CIN2, hits give low values 1.02 | S. cerevisiae deletion strains, locus YPL256C, strain CLN2, hits give low values 1.05 | S. cerevisiae deletion strains, locus YPR119W, strain clb2, hits give low values 0.988 | S. cerevisiae deletion strains, locus YPR141C, strain kar3, hits give low values 0.988 | S. cerevisiae deletion strains, locus YPR163C, strain tif3, hits give low values 0.995 | S. cerevisiae deletion strains, locus YPR167C, strain met16, hits give low values 0.993 | S. cerevisiae deletion strains, strain wtn01, hits give low values 0.977 | S. cerevisiae strains, strain wild type, hits give low values 1.02
